# Shown are actives, neighbours in structure and some others; about 1.3% of the full set was active somewhere.
# EPAC2 agonist: activates human EPAC2 exchange factor. Q8WZA2. Potency, µM (series often up to 154 µM), without a hit: top-dose activation, usual class: activators. EPAC2 activation, biochemical qHTS; response scale: 100% = 6.5 mM cAMP response. 360,000 compounds, 0.079% hits; note: nearly all actives have a fitted effect of over 50% in size
# Target sequence (Q8WZA2 whole entry, looked up): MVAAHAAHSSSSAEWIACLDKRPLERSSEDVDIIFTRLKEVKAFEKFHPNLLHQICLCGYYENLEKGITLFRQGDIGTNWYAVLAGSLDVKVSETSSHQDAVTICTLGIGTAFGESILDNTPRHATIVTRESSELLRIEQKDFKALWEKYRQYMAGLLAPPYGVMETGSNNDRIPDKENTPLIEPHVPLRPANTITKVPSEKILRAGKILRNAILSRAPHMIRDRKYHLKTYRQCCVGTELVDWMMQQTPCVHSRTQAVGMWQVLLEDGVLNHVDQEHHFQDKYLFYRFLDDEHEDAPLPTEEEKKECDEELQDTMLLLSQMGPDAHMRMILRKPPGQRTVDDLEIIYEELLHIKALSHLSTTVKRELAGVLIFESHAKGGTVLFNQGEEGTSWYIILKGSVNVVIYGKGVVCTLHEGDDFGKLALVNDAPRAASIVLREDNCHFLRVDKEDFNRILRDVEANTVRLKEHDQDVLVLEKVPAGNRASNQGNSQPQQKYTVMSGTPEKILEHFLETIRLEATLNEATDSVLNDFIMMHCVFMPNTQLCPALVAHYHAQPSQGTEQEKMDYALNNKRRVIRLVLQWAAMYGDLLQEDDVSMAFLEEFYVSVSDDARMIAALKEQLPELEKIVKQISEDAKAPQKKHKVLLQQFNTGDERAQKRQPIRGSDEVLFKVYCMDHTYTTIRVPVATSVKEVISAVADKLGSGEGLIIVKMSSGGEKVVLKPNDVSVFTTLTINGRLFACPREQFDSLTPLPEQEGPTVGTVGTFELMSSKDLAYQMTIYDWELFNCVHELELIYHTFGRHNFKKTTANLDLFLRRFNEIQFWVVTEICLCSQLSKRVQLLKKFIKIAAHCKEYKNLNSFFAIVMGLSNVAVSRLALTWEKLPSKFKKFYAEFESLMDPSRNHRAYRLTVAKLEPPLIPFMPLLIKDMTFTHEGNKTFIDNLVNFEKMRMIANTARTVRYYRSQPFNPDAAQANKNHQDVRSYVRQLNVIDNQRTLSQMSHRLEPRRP
#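 Each well held 100 nM EPAC2, 250 nM RAP1B-BODIPY-GDP and 50 uM GDP. Fluorescence, read at 5-min intervals to 30 min, was referenced to a 6.5 mM cAMP positive control.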
# RGS4 inh: inhibitors of human regulator of G protein signaling 4; Transcreener GDP fluorescence polarization, RGS4-accelerated GTP hydrolysis; 390,000 compounds, 0.039% hits; P49798; Potency, µM (series often up to 114 µM), without a hit: at the top dose activity change, negative = inhibition, usual class: inhibitors; note: % is set by controls: 0 for no effect and ±100 for the full control effect; nearly all actives have a fitted effect of over 75% in size
#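 MLSMR compounds (23 nl, pin-transferred) preincubated 10 min at room temperature with a 500nM (2x) first reagent, then RGS4 at 900nM (2x) plus Transcreener GDP mix added; fluorescence polarization (620/688 nm) read before and after 90 min at 30 °C.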
# EPAC1 agonist: agonists of human EPAC1; O95398; EPAC1 agonist qHTS, biochemical assay; response scale: 100% = response to 6.5 mM cAMP; Potency, µM (highest dose often 154 µM), for inactives: at the top dose activation, actives largely listed as activators; 360,000 compounds, 0.073% hits; note: nearly all actives have a fitted effect of over 60% in size
#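 Compounds were pinned as a concentration titration into mixtures of EPAC1 (100 nM), BODIPY-GDP-loaded Rap1B (250 nM) and GDP (50 uM). After 5 min at room temperature, fluorescence was followed for 30 min; activity was scaled to 6.5 mM cAMP.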
# EPAC1 antagonist: blocks human EPAC1 exchange factor. O95398. EPAC1 GEF assay, Rap1b-BODIPY-GDP exchange fluorescence. Potency, µM (series often up to 115 µM), for the others: top-dose activity change, negative = inhibition, actives largely listed as inhibitors. 360,000 compounds, 0.14% hits;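 note: plate controls were vehicle for no effect and positive control for full effect; nearly all actives have a fitted effect of over 50% in size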
# BRCA1 expr up: increases BRCA1 expression; MCF7-BRCA1-FFLuc reporter, luminescence, 48 h; response scale: scaled: vehicle 0%, 10 µM genistein 100%; 380,000 compounds, 1.1% hits; Potency, µM (doses to about 46.1 µM), for inactives: top-dose activation, hits mostly activators; note: nearly all actives have a fitted effect of over 80% in size
#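 Quantitative HTS in MCF7 cells stably reporting BRCA1 expression via firefly luciferase. Compound treatment lasts 48 h at 37 °C in phenol-red free MEM. Activation is expressed relative to genistein at 10 microM and DMSO.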
# EPAC2 antag: EPAC2 (human) antagonism | Q8WZA2 | EPAC2 GEF exchange of Rap1B-BODIPY-GDP, fluorescence | Potency, µM (series often up to 114 µM), without a hit: at the top dose activity, negative = inhibition, most hits filed as inhibitors | 360,000 compounds, 0.18% hits; note: % is set by controls: 0 for no effect and ±100 for the full control effect; nearly all actives have a fitted effect of over 45% in size
# An asterisk follows results filed as active; ? = inconclusive; nt = no result given; ! = not active in a repeat; [ ] = another dose, or the depositor's remark. Calls come from the whole dose curve; as a rule, active = well fitted curve in the direction sought with a large enough effect; inconclusive = small, poorly fitted or top-dose-only effect, or another doubt; inactive = no such curve, though single readings can be large; an effect the other way counts as inactive or inconclusive. Potency is the fitted concentration of half-maximal effect.
SMILES,EPAC2 agonist,RGS4 inh,EPAC1 agonist,EPAC1 antagonist,BRCA1 expr up,EPAC2 antag
CO/S(=N\S(=O)(=O)c1ccc(Cl)cc1)c1ccc([N+](=O)[O-])cc1 (configuration not stated),nt,11.9µM*,nt,nt,nt,nt
CC(C)(C)c1ccc(C(=O)N2CCC(C(=O)NCC3CCCO3)CC2)cc1 (configuration not stated),-8.7%,-11.9%,1.4%,-28.5%,8.91µM*,-3.5%
O=C(NC(=S)N1CCN(C(c2ccccc2)c2ccccc2)CC1)c1ccc(S(=O)(=O)N2CCOCC2)cc1,5.2%,-20.9%,4.6%,-14.1%,-38.7%,6.8%
CC1CCc2c(C(=O)Nc3ccccn3)csc2C1 (configuration not stated),9.7%,5.5%[11.4 µM],12.3%,-33.3%,?,-17.1%
C/C(=N/NC(=O)c1cccc(N2CCCC2=O)c1)c1ccncc1,5.8%,9.0%,5.0%,-22.0%,8.91µM*,-0.7%
O=C1C=C(C2OC(CO)C(O)C2O)C(=O)N1 (configuration not stated),3.3%,?,-11.8%,5.0%,-4.7%,-1.1%
CCCCCN=C(C)c1c(O)c2ccccc2oc1=O,-4.5%,7.7%,3.9%,-20.0%,11.2µM*,-2.8%
Cc1cc(NC(=O)c2cccc(Br)c2)n[nH]1,2.4%,3.8%,6.0%,1.1%,11.2µM*,10.2%
C=CCn1c(-c2ccc(N)cc2)nc2ccccc21,7.1%,-20.3%,-24.7%,-2.5%,50.4%,10.6%
COc1cccc2c(=O)n(CC(=O)N3CCc4ccccc43)ccc12,0.9%,-5.8%,8.8%,12.8%,0.4%,24.2%
CC1CCc2c(C(=O)NCC3CCCO3)csc2C1 (configuration not stated),4.4%,1.6%,-5.4%,4.5%,11.2µM*,9.4%
CS(=O)(=O)N(CC(=O)Nc1ccc2c(c1)OCO2)c1ccccc1,3.3%,9.1%,3.7%,-1.5%,25.5%,-2.8%
CCOc1ccc(-c2nc(C#N)c(N3CCN(CC)CC3)o2)cc1,-6.6%,-19.3%,0.5%,-19.8%,-9.0%,-1.8%
CCOc1ccc(S(=O)(=O)NCCc2cn3ccccc3n2)cc1,8.3%,-17.5%,7.9%,-6.7%,3.7%,-10.0%
CC(=O)Nc1ccc(C(=O)NNC(=O)c2ccc(Cl)cc2Cl)cc1,9.5%,-5.1%,15.7%,13.0%,-16.0%,3.2%
O=c1oc2ccc3ccccc3c2cc1-c1nnc(Nc2cccc(F)c2)s1,nt,-12.5%,nt,nt,nt,nt
O=C(NC(=O)c1ccc(Cl)cc1)OC1CCCCC1,1.5%,4.0%,-9.9%,-15.9%,12.6µM*,8.8%
CC1CCc2c(sc(NC(=S)NC(=O)c3ccccc3)c2C#N)C1 (configuration not stated),1.9%,?,0.1%,12.5%,11.2µM*,4.8%
CN(C)S(=O)(=O)c1cccc(NC(=O)COC(=O)CNC(=O)c2cccc([N+](=O)[O-])c2)c1,6.0%,-19.1%,-3.2%,6.6%,3.7%,1.9%
O=C(CSc1nnc(-c2ccncc2)n1Cc1ccco1)Nc1ccccc1Cl,5.2%,-9.5%,0.0%,0.0%,3.5%,-12.2%
Cc1cccnc1NC(=S)NC(=O)c1cccs1,15.2%,1.0%,0.0%,?,59.0%,-6.9%
CC(C)OP(=O)(OC(C)C)C1(NS(=O)(=O)c2ccc(Cl)cc2)C=C(Cl)C(=O)C(Cl)=C1,0.6%,-3.2%,-18.5%,-20.3%,-15.0%,39.8µM*
Clc1ccc(-c2nnc(-c3ccc4ccccc4c3)o2)cc1,3.0%,-10.3%,2.0%,-1.3%,2µM*,5.3%
CC(=O)c1sc(NC(=O)c2ccccc2)nc1-c1ccccc1,20.4%,-3.0%,-1.6%,-0.8%,2.82µM*,-3.5%
O=C(COc1ccccc1Cl)Nc1cccc(S(=O)(=O)NC2=NCCCCC2)c1,3.4%,-11.0%,126µM*,-13.1%,-1.2%,-4.3%
SMILES,EPAC2 agonist,RGS4 inh,EPAC1 agonist,EPAC1 antagonist,BRCA1 expr up,EPAC2 antag
CC(C)CCOCc1nc2sc3c(c2c(=O)[nH]1)CCC(C)C3 (configuration not stated),4.1%,-13.8%,8.3%,16.1%,12.6µM*,-2.7%
COc1ccc(CCNc2ncccc2C#N)cc1OC,-1.9%,-5.1%,4.4%,22.5%,3.98µM*,-6.6%
Cc1cccc(C)c1N/C=C/c1onc(C)c1[N+](=O)[O-],-20.1%,8.0%,-8.2%,-3.5%,-1.1%,37.0%[57.1 µM]
CC(C)c1ccc(OCC(=O)N2CCCCCC2)c(Br)c1,1.2%,-7.9%,-4.0%,-12.1%,10µM*,-15.0%
Oc1ccc(/C=N/Nc2ncc(Cl)cc2Cl)cc1,14.0%,4.6%,-4.0%,-22.4%,12.6µM*,3.7%
COc1ccc(/C=C/c2ccncc2)cc1,9.4%,12.1%,1.1%,-2.4%,10µM*,-3.4%
COC(=O)c1ccc2c(c1)C(=O)/C(=C/c1ccc(C)cc1)O2,0.9%,-11.9%,8.0%,2.7%,89.4%,-4.6%
O=C(O)c1cc(O)c2c(c1)[C@@H]([C@H]1c3cc(C(=O)O)cc(O)c3C(=O)c3c(O[C@@H]4O[C@H](CO)[C@@H](O)[C@H](O)[C@H]4O)cccc31)c1cccc(O[C@@H]3O[C@H](CO)[C@@H](O)[C@H](O)[C@H]3O)c1C2=O,-4.0%,-119.5%,-6.9%,35.5µM*,50.0%,?
Cc1c(Cl)cccc1Nc1nc(N)nc(CSCCO)n1,14.8%,4.7%,-14.7%,-29.1%,19.5%,6.0%
O=C1NC(=Nc2ccccc2)S/C1=C\C=C\c1ccco1,0.3%,?,-1.5%,?,-19.8%,4.3%
O=C1OC2(CCCCC2)OC(=O)C1=CNc1ccc2c(c1)OCO2,-7.1%,-5.9%,5.2%,13.4%,2.2%,2.5%
CCn1ncc(CN2CCC(C(=O)Nc3cccc(-c4cccc(F)c4)c3)CC2)c1C,7.4%,15.0%,3.8%,-0.2%,13.8%,-0.6%
CCOc1ccc(NC(=O)c2ccc3snnc3c2)cc1,-0.4%,6.7%,1.1%,7.6%,7.94µM*!,13.8%
C/C(=N\NC(=O)c1cc2c(s1)CCC(C)C2)c1ccc[nH]1 (configuration not stated),3.5%,-3.6%,-13.2%,-22.0%,5.01µM*,-1.7%
CC1=NN(c2ccc(C)cc2)C(=O)/C1=C/c1ccc(-c2cc([N+](=O)[O-])ccc2O)o1,-6.6%,-33.0%,-3.5%,?,-0.5%,7.2%
COc1cccc(NC(=S)NCCC(c2ccccc2)c2ccccc2)c1,10.2%,6.2%,6.7%,-9.1%,-67.5%,0.1%
CC(=O)N1CCN(C(=O)c2ccc(-c3ccccc3Cl)o2)CC1,10.7%,-12.8%,9.1%,-8.1%,11.2µM*,24.3%
Cc1ccc(SCC(=O)Nc2ccccc2C(=O)O)cc1,-5.6%,4.6%[11.4 µM],-3.1%,1.4%,4.47µM*,23.1%
CC(=O)Nc1ccc2c(c1Br)Cc1ccccc1-2,-3.1%,4.4%,12.6%,-10.8%,3.16µM*,7.7%
O=C(CSCc1cccc(F)c1)NCc1ccccc1,-9.5%,-4.1%,1.9%,-19.9%,11.2µM*,-0.2%
